Peg3 promoter: Peg3 promoter activity inhibition; HeLa PEG-Prom luciferase reporter, luminescence, overnight; inhibition, % at 20 µM; actives 1.7% (n = 360,000);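 active means inhibition of at least 50% at 20 µM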
TRPM1 prom inh: reduces MITF-dependent TRPM1 promoter luciferase signal; actives 0.83% (n = 330,000); SK-MEL-5 TRPM1 promoter luciferase, 24 h; AID 488899; inhibition, % at 12.5 µM;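 active means mean inhibition across replicates of 60% or more, whatever share of single replicates reaches that level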
HIF-2a block: blocks HIF-2a reporter activity. AID 624352. 786-0 RCC cells HIF-2a reporter, luciferase luminescence, overnight. actives 0.72% (n = 360,000). inhibition, % at 18.8 µM;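 active means inhibition of the luminescence signal of 40% or more relative to plate controls, in a single-dose primary screen at 18.75 µM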
CF NFkB inh: inhibitors of cystic fibrosis induced NF-kB; KKLEB NF-kB-GFP reporter, PAF-induced, GFP fluorescence overnight; inhibition, % at 5 µM; actives 0.86% (n = 360,000); AID 588850;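 active means at least 50% inhibition at 5 µM, scaled per plate between neutral and stimulator controls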;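 further: PAF is a Pseudomonas aeruginosa culture filtrate used as stimulus; plate controls were PAF-stimulated DMSO wells for no effect and unstimulated DMSO wells for full effect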
ABHD5-PLIN5 inh: ABHD5-PLIN5 protein interaction inhibition | Split G. princeps luciferase complementation, luminescence, 4 h | Q00G26+Q8WTS1 | actives 0.78% (n = 360,000) | inhibition, % at 4 µM;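 active means inhibition above the mean inhibition across every tested compound plus 3 SD, cut at about 22% in these data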;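 further: 0% = DMSO only wells and the 100% control is not disclosed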
KKLEB tox: counter-screen for CF NF-kB inhibitors: cytotoxicity; AID 602141; KKLEB CF airway cells viability, ATPlite luminescence, overnight; active compounds read low; cells stimulated with P. aeruginosa culture filtrate; actives 0.36% (n = 360,000); activity change (cytotoxicity), % at 5 µM;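 active means corrected activity change at or below -50% at 5 µM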
ABHD5 PLIN5 conf: confirmation of human ABHD5-PLIN5 interaction inhibitors. biochemical ABHD5-PLIN5 interaction, luminescence. inhibition, % at 4 µM. shares compounds with ABHD5-PLIN5 inh. actives 67% (n = 2,200); in the data active means inhibition above about 23%;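 further: 0% = DMSO vehicle wells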
HNF4 split-luc: counter-screen for ABHD5-PLIN5 inhibitors: HNF4 split-luciferase | shares compounds with ABHD5-PLIN5 inh | HNF4 dimerization, luminescence, biochemical | inhibition, % at 4 µM | actives 77% (n = 2,200) | AID 651674;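 active means mean inhibition across replicate wells exceeding the computed hit threshold, cut at about 13% in these data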;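 further: light from luciferase halves that rejoin when HNF4 fusion proteins dimerize; 0% = DMSO only wells and the 100% control is not given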
Target sequence (P41235 whole entry, looked up, the tested form may be a part): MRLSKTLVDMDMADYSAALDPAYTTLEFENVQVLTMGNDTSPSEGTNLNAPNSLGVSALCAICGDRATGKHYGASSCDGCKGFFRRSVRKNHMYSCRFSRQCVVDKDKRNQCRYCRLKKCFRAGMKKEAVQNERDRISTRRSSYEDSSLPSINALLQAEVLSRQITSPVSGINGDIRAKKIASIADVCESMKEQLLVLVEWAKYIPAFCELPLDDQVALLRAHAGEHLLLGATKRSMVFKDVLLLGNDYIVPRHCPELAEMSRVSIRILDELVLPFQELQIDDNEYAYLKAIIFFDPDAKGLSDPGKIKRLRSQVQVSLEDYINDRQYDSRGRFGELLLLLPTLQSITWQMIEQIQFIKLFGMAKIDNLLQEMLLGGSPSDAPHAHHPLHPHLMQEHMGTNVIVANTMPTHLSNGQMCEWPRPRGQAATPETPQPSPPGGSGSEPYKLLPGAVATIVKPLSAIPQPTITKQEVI
* hit, by the source's call; x = not tested or not shown. Sampled rows, rich in hits. Any-hit rate of the full collection: about 3%.

SMILES	Peg3 promoter	TRPM1 prom inh	HIF-2a block	CF NFkB inh	ABHD5-PLIN5 inh	KKLEB tox	ABHD5 PLIN5 conf	HNF4 split-luc
CCOC(=O)C(C(=O)N(C)Cc1ccccc1)C1CCCCC1 (stereo not given)	17	4	19	17	-5	-7	x	x
O=C(NCc1cccc(F)c1)c1cccc2c1C(=O)c1ccc(N3CCOCC3)cc1S2(=O)=O	16	4	-3	-2	25*	2	-1	16*
CCOc1ccc(C(CN2CCOCC2)C(C)=O)cc1OC (stereo not given)	58*	x	-10	17	34*	1	12	57*
CC(=O)Nc1ccc(Br)c2ccccc12	6	-4	19	4	2	8	x	x
Cc1ccc(S(=O)(=O)n2cc(C=O)c3ccccc32)cc1	30	9	20	-16	6	-4	x	x
CCCn1c2ccccc2c2cnn(CC(=O)O)c(=O)c21	4	4	0	3	-1	14	x	x
CC(/C=C/c1cccc([N+](=O)[O-])c1)=N/NC(=O)c1cccnc1	-9	7	-3	-9	29*	4	20	16*
O=C(CSc1nnc(-c2cccnc2)n1Cc1ccco1)c1ccc2ccccc2c1	4	5	12	2	65*	-2	53*	76*
CC(C)C(C)(C#N)NC(=O)CSc1nc2scc(-c3ccco3)c2c(=O)n1-c1ccccc1 (stereo not given)	3	-5	12	-2	25*	-1	30*	93*
CCCN1C(=O)/C(=C/c2ccc(C)s2)SC1=Nc1ccc(OC)cc1	14	4	11	18	-1	-23	x	x
Cc1cc2oc(=O)cc(CN3CCCCC3C)c2cc1C(C)C (stereo not given)	15	23	13	12	1	12	x	x
CSCCC(C(=O)NC(C)(C)C)n1c(-c2ccc3c(c2)OCO3)nc2ccccc21 (stereo not given)	x	x	-86	x	-7	x	x	x
CSc1nnc(NC(=O)c2nc(S(=O)(=O)Cc3ccccc3)ncc2Cl)s1	105*	68*	3	91*	23*	-82*	69*	42*
CCCN(CC(=O)Nc1ccccc1C)C(=O)c1ccc(=O)n(Cc2ccccc2)n1	19	3	-3	-13	-10	-7	x	x
CCOC(=O)c1cc2c(=O)n3ccccc3nc2n(Cc2ccco2)c1=NC(=O)c1ccc(OC)cc1OC	-1	2	-20	-31	10	8	x	x
CC1(c2nnnn2Cc2ccccc2)CCC(=O)N1Cc1ccc(F)cc1 (stereo not given)	x	x	-2	x	9	x	x	x
Fc1ccc(C2CC(c3ccco3)=Nc3ccccc3S2)cc1 (stereo not given)	-27	2	-108	2	46*	-4	0	69*
CC(=O)N(c1ccc2oc(=O)sc2c1)S(=O)(=O)c1ccc(C(=O)O)cc1	-3	-1	10	6	25*	11	-42	82*
O=[N+]([O-])c1c(Nc2ccccc2O)ccc2nonc12	23	2	4	-21	2	-10	x	x
CCCCN(C(=O)c1cc2ccccc2o1)c1c(N)n(CCCC)c(=O)[nH]c1=O	-14	5	-21	-12	-5	5	x	x
CN1/C(=C/C=C/c2n(C)c3cc([N+](=O)[O-])c([N+](=O)[O-])cc3[n+]2C)C(C)(C)c2ccccc21	37	x	31	-8	34*	10	35*	56*
CC1(C)CC(=O)C(C(C2=C(O)CC(C)(C)CC2=O)c2cccs2)C(=O)C1 (stereo not given)	20	-3	18	18	41*	-1	64*	69*
CC(C)NC(=O)C1(C)CCN1C(=O)c1ccc2c(c1)OCO2 (stereo not given)	-13	x	10	14	-4	1	x	x
CC(=O)OCC1=C[C@@H]2OC(=O)C3=CO[C@@H](O[C@@H]4O[C@H](CO)[C@@H](O)[C@H](O)[C@H]4O)[C@H]1[C@@H]32	6	-8	5	18	-2	0	x	x
CC(C)CN(C)C(=O)CCc1nnc(Cc2cccc(C(F)(F)F)c2)o1	-173	-60	-194	-1	-5	-2	x	x
SMILES	Peg3 promoter	TRPM1 prom inh	HIF-2a block	CF NFkB inh	ABHD5-PLIN5 inh	KKLEB tox	ABHD5 PLIN5 conf	HNF4 split-luc
Cc1cc(N2CCN(C)CC2)nc2ccc(NC(=S)N3CCCCC3)cc12	-59	-17	-48	-18	4	-4	x	x
O=C(O)C(C(=O)/C=C/c1ccco1)=C1SCCS1	-3	-15	-27	15	45*	-7	21	31*
CSc1ccc(/C=C/C(=O)c2ccc(NC(C)=O)cc2)cc1	-23	-12	-57	-1	25*	-5	52*	41*
CCOc1ccc(N2C(=O)Nc3ccc(Br)cc3C2(O)C(=O)NCCN(C)C)cc1 (stereo not given)	-4	-8	11	18	-3	-13	x	x
Cc1ccc(NC(=O)CSc2nnc(-c3ccco3)c(-c3ccco3)n2)cc1	23	15	-15	13	27*	1	94*	65*
CCCS(=O)(=O)c1ncc(Cl)c(C(=O)Nc2ccc(S(=O)(=O)Nc3ncccn3)cc2)n1	14	5	-5	20	33*	-2	71*	86*
COc1cc2nc(SCc3ccc(F)cc3)n(Cc3cccs3)c(=N)c2cc1OC	10	11	14	7	-1	-6	x	x
COc1cc2cc(/C=C/C(=O)c3ccco3)c(Cl)nc2cc1OC	24	-10	27	0	38*	-15	90*	82*
Cc1ccc(/C=C2/NC(=O)N(Cc3ccccc3F)C2=O)o1	6	-4	-3	-18	40*	6	17	81*
COc1ccc(-c2sc3cc(OC)ccc3c2-c2ccc(OCCN3CCCCC3)cc2)cc1	x	x	5	x	25*	x	8	-2
COc1ccc(S(=O)(=O)Nc2cccc3ccc(O)cc23)cc1	49	30	20	13	0	-9	x	x
O=S(=O)(c1ccc2nc(-c3ccco3)c(-c3ccco3)nc2c1)N1CCOCC1	16	-15	15	14	26*	-8	78*	62*
Cc1ccsc1/C=N/NC(=O)CNC(=O)c1cccc([N+](=O)[O-])c1C	-1	-11	7	24	25*	-14	2	0
COC(=O)c1ccc(C(C(=O)NCc2ccccc2)N(Cc2cccs2)C(=O)c2cnccn2)cc1 (stereo not given)	26	-4	9	9	5	-10	x	x
O=C(/C=C1\C(=O)Nc2ccccc21)/C=C1\C(=O)Nc2ccccc21	26	46	39	8	63*	-4	102*	105*

Screening data from PubChem BioAssay.
